{"source": "PubChem BioAssay"}
{"molecular_target": "Left-right determination factor 2 (Homo sapiens) (UniProt O00292)", "sequence (O00292 whole entry, looked up)": "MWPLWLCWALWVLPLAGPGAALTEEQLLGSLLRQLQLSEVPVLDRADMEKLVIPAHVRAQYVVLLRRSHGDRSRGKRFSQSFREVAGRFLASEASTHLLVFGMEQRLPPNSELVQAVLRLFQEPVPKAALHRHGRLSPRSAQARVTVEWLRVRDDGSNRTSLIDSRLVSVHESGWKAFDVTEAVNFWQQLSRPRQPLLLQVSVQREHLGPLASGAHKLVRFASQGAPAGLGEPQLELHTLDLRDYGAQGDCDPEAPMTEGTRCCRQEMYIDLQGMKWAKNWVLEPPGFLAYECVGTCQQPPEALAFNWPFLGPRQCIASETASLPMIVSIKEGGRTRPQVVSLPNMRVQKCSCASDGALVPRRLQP", "assay": "small molecules binding LEFTY2 protein – biochemical, small-molecule microarray, 635 nm fluorescence scan, primary screen (AID 1110)", "conditions": "higher = more signal"}
{"smiles": "O=C1O[C@H](c2ccccc2)[C@H](c2ccccc2)N2[C@H]1[C@@H](C(=O)NC[C@H](O)c1ccccc1)[C@]1(C(=O)Nc3ccccc31)[C@H]2c1ccccc1OCCO", "composite z-score": -0.11}
{"smiles": "[N-]=[N+]=NCc1ccccc1[C@H]1OC(c2ccc(OCCCO)cc2)=N[C@@]1(Cc1ccccc1N=[N+]=[N-])C(=O)N1CCCCC1", "composite z-score": 0.291}
{"smiles": "O=[N+]([O-])c1ccc(C[n+]2ccc(-c3ccc(CO)cc3)cc2)o1", "composite z-score": 0.187}
{"smiles": "O=C1OCC=C[C@H]2OC34C=CCN(CCN5CCOCC5)C(=O)[C@H]3N(CCCCCO)C(=O)[C@@H]4[C@@H]12", "note": "(stereo not given in full)", "composite z-score": -0.258}
{"smiles": "Cc1ccccc1C(O)C1C=CC2C(=O)N(C)C(=O)C2N1Nc1ccc([N+](=O)[O-])cc1[N+](=O)[O-]", "note": "(stereo not given)", "composite z-score": 0.0979}
{"smiles": "O=C1NC(=O)C2C1C=CC(C(O)CCc1ccccc1)N2Nc1ccccn1", "note": "(stereo not given)", "composite z-score": -0.0953}
{"smiles": "O=C(O)[C@@]1(Cc2ccccc2)COC(c2ccc(OCCCO)cc2)=N1", "composite z-score": -0.714}
{"smiles": "COC(=O)[C@@]1(Cc2ccccc2)[C@H]2c3cc(C(=O)N(C)C)n(Cc4ccccn4)c3C[C@H]2CN1C(=O)c1ccccc1", "composite z-score": -0.0545}
{"smiles": "Cc1ccccc1C(O)C1C=CC2C(=O)N(Cc3ccccc3)C(=O)C2N1n1cnnc1", "note": "(stereo not given)", "composite z-score": -0.305}
{"smiles": "CCOc1cc(C(O)C2C=CC3C(=O)NC(=O)C3N2Nc2ccccn2)ccc1O", "note": "(stereo not given)", "composite z-score": 0.205}
{"smiles": "CCOC(=O)C[C@H]1[C@H](OC(=O)c2ccccc2-c2ccccc2)[C@@H](NC(=O)c2ccccc2)c2cc(OCCCO)ccc2N1C(=O)Cc1ccc(OC)cc1", "composite z-score": -0.0713}
{"smiles": "COC(=O)C(CC#Cc1ccc2c(c1)[C@]1(C(=O)N2)[C@H](c2ccccc2OCCO)N2[C@H](c3ccccc3)[C@H](c3ccccc3)OC(=O)[C@H]2[C@@H]1C(=O)Nc1nc2ccccc2s1)C(=O)OC", "composite z-score": 0.397}
{"smiles": "C=CCC(OC(C)=O)[C@@H]1[C@@H](N(Cc2cccc3ccccc23)C(=O)c2ccc(C)cc2)c2cc(OCCCO)ccc2N1C(=O)c1ccc2ccccc2c1", "note": "(stereo not given in full)", "composite z-score": 0.346}
{"smiles": "O=C1NC(=O)C2C1C=CC(C(O)c1ccc3c(c1)OCO3)N2Nc1ccc(Cl)cc1Cl", "note": "(stereo not given)", "composite z-score": -0.0483}
{"smiles": "CCC[C@@H]1C[C@@]1(CCC)[C@@H](NC(=O)c1ccco1)c1ccc(Cl)cc1", "composite z-score": -0.936}
{"smiles": "CC(C)NC(=O)[C@@]1(Cc2ccccc2I)c2ccccc2C(=O)N(Cc2ccccc2C(F)(F)F)[C@H]1c1ccc(CO)cc1", "composite z-score": -0.0083}
{"smiles": "CCOC(=O)C[C@H]1[C@H](OC(=O)c2ccc(C(=O)c3ccccc3)cc2)[C@@H](NC(=O)C2CCCCC2)c2cc(OCCCO)ccc2N1C(=O)Cc1ccc(OC)cc1", "composite z-score": 0.0258}
{"smiles": "COc1ccc([Si](C)(C)[C@@H]2[C@@H](CC(=O)N3Cc4ccccc4C[C@H]3CO)O[C@]3(C(=O)N(Cc4cccc(N5CCCCC5=O)c4)c4ccccc43)[C@H]2C)cc1", "composite z-score": 0.709}
{"smiles": "COCC(=C=CC[C@@H](O)c1ccccc1OCCO)C[C@@H](O)c1ccccn1", "composite z-score": 0.289}
{"smiles": "COCCCNC(=O)[C@]1(CCS(=O)(=O)c2ccccc2)N=C(c2ccc(OCCCO)cc2)O[C@@H]1c1ccccc1", "composite z-score": 0.494}
{"smiles": "COc1cccc(C[C@H]2C[C@@H](CO[Si](C(C)C)(C(C)C)C(C)C)N3C(=O)[C@]4(C(C)=O)O[C@]23[C@H]2C(=O)N(C)C(=O)[C@H]24)c1", "composite z-score": 0.717}
{"smiles": "CCCCC(=C=CC[C@H](O)c1cccc(OCCO)c1)C[C@H](O)COCc1ccccc1", "composite z-score": -0.466}
{"smiles": "CC(C)CNC(=O)[C@@]1(C)c2ccccc2C(=O)N(Cc2ccccc2)[C@H]1c1ccc(CO)cc1", "composite z-score": -1.55}
{"smiles": "O=C1N(Cc2ccccc2)c2ccccc2[C@H]2OC(c3ccc(OCCCO)cc3)=N[C@@]12CCS(=O)(=O)c1ccccc1", "composite z-score": 0.479}
{"smiles": "COc1ccc([Si](C)(C)[C@H]2[C@H](CCn3cc(CCO)nn3)O[C@@]3(C(=O)N(Cc4cccc(N5C(=O)c6cccc7cccc5c67)c4)c4ccccc43)[C@@H]2C)cc1", "composite z-score": 0.464}
{"smiles": "COCCOC(=O)N1C(=O)[C@@]2(c3cc(C#CCC(C(=O)OC)C(=O)OC)ccc31)[C@H](c1ccc(OCCO)cc1)N1[C@H](c3ccccc3)[C@H](c3ccccc3)OC(=O)[C@H]1[C@@H]2C(N)=O", "composite z-score": 0.535}
{"smiles": "[N-]=[N+]=NCc1ccccc1C[C@]1(C(=O)NCCN2CCOCC2)COC(c2ccc(OCCCO)cc2)=N1", "composite z-score": -0.389}
{"smiles": "O=C(NCc1ccccc1)[C@]1(Cc2ccccc2)N=C(c2ccc(OCCCO)cc2)O[C@@H]1c1ccccc1", "composite z-score": -0.126}
{"smiles": "CN(C)C(=O)[C@]1(Cc2ccccc2N=[N+]=[N-])N=C(c2ccc(OCCCO)cc2)O[C@@H]1c1ccccc1CN=[N+]=[N-]", "composite z-score": 0.234}
{"smiles": "C=C[C@@H](O)[C@H]1CC(c2ccccc2)=NO1", "composite z-score": 0.277}
{"smiles": "C=CC[C@]1(C(=O)N(C)C)N=C(c2ccc(OCCCO)cc2)O[C@H]1c1ccccc1", "composite z-score": -0.309}
{"smiles": "O=C(Nc1cc(Br)ccc1C(=O)NCc1cccc(O)c1)c1ccccc1", "composite z-score": 0.547}
{"smiles": "CC(C)N1C(=O)c2ccccc2[C@](C)(C(=O)O)[C@@H]1c1ccc(CO)cc1", "composite z-score": -1.23}
{"smiles": "COCC(=C=CC[C@@H](O)c1ccccc1OCCO)C[C@@H](O)COCc1ccccc1", "composite z-score": -0.522}
{"smiles": "C=C(C)[C@@H]1CC=C(C(O)C2C=CC3C(=O)N(C4CCCCC4)C(=O)C3N2Nc2ccc(OC)cc2)CC1", "note": "(stereo not given in full)", "composite z-score": 0.3}
